This passage reports AC50 and outcome results from PubChem BioAssay (EPA / NIEHS).

The structures appear in SMILES notation. Results filed as inconclusive are left out. The source made the active and inactive calls. Rule for the calls, unless noted: active = hit-call score of the fitted dose curve at least 0.9, where 1 is the maximum; inactive = score below 0.9.

Chain of Transcriptional activator Myb (Homo sapiens) (P10242 whole entry, looked up): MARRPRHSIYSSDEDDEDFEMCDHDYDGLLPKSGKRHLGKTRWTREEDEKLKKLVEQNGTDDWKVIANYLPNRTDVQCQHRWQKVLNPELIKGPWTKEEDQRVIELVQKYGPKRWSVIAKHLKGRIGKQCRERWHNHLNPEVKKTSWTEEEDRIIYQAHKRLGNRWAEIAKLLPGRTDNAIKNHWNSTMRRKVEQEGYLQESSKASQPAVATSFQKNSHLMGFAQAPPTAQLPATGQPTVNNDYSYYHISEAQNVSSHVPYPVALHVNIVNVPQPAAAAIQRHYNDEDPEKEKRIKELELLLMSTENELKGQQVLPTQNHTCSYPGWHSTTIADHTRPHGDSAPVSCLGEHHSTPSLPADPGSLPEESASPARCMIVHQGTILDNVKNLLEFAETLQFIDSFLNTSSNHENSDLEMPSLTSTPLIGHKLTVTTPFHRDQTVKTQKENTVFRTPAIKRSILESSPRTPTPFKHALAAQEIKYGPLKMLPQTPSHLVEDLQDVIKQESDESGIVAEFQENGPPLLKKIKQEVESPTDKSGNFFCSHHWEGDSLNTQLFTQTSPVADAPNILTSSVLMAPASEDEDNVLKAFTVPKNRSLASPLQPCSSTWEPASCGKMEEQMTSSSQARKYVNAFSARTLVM
Chain of Nuclear receptor subfamily 4 group A member 2 (Homo sapiens) (P43354 whole entry, looked up, the tested form may be a part): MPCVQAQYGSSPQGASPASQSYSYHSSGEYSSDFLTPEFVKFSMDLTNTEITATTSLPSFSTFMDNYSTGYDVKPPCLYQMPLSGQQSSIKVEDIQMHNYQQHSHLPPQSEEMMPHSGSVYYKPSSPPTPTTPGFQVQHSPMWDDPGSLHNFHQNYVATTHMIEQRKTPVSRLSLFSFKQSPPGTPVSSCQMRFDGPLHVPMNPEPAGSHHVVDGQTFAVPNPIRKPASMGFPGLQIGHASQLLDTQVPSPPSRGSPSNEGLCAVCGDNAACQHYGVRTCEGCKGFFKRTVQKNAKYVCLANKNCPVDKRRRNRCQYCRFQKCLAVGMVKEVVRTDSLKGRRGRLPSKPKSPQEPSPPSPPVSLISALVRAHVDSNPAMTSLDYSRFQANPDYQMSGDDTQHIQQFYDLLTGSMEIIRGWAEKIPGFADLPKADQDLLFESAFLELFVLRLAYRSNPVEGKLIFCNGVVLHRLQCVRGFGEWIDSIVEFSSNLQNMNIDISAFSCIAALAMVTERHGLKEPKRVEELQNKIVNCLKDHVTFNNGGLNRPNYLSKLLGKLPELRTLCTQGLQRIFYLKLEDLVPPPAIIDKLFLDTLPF

The first test concerns the target Nuclear receptor subfamily 4 group A member 2 (Homo sapiens) (UniProt P43354). The test is described as follows: ATG_NURR1_TRANS: Attagene TRANS-FACTORIAL HepG2 Assay for human Nuclear Receptor Related Protein 1 (NURR1) (AID 2282985; active = hit-call score of the fitted dose curve at least 0.9, where 1 is the maximum). The following applies: HepG2 Attagene TRANS reporter, mRNA readout. The method in brief: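 Read-out: reporter mRNA induction by RT-PCR plus capillary electrophoresis with fluorescence detection, after 24 h dosing of transfected HepG2 cells. Exogenous NR-Gal4 chimera activity drives GAL4-UAS reporter; activity fitted upward versus DMSO.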
Broadly, the AC50 is the midpoint of the concentration-response curve, whichever way the signal moves. Turning to `c1ccc2c(c1)-c1cccc3cccc-2c13`, the AC50 was 160 µM (active).

As to `N#CC(Br)(Br)C(N)=O`, the molecule was called inactive.

Consider `CC(C)(C)OOC(C)(C)CCC(C)(C)OOC(C)(C)C`, for which the result was inactive.

`CCCCC(CC)COC(=O)c1ccc(C(=O)OCC(CC)CCCC)c(C(=O)OCC(CC)CCCC)c1` (stereo not drawn): the molecule was classed as inactive.

With `CC(O)CCO` (stereo not drawn), the molecule was classed as inactive.

Regarding `COC(=O)Nc1nc2ccccc2[nH]1`, the molecule was called inactive.

Regarding `ClC1=C(Cl)[C@]2(Cl)[C@H]3[C@H]([C@@H]4C=C[C@H]3C4)[C@@]1(Cl)C2(Cl)Cl`, the result was inactive.

In the case of `OCCCBr`, the outcome was inactive.

As to `O=Cc1ccco1`, the molecule was called inactive.

As to `[O-][Cl+]O`, the molecule was called inactive.

Consider `Cc1ccc(N)cc1`, for which the outcome was inactive.

Consider `CCN(CC)CCO`, for which the call was inactive.

With `C1=Cc2cccc3cccc1c23`, the result was inactive.

Take `Clc1ccc(Cl)c(Cl)c1`: the call was inactive.

For the next test, the target named is Transcriptional activator Myb (Homo sapiens) (UniProt P10242). The test is described as follows: ATG_Myb_CIS: Attagene CIS-FACTORIAL HepG2 Assay for human Myeloblastosis (Myb) Proto-Oncogene Transcription Factor (AID 2282986). The following applies: HepG2 Attagene CIS-FACTORIAL Myb reporter transcription; actives raise or lower the signal. Put shortly:
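Reporter mRNA is quantified by RT-PCR and capillary electrophoresis 24 h after dosing HepG2 cells transfected with cis-regulated reporter units, which track endogenous transcription factor activity. Gain and loss of signal are fitted versus DMSO baseline.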
On to `c1ccc2c(c1)-c1cccc3cccc-2c13`, for which the molecule was called inactive.

On to `Cc1ccc([N+](=O)[O-])cc1`, for which the molecule was called inactive.

Turning to `N#CC(Br)(Br)C(N)=O`, the call was inactive.

Turning to `CC(C)(C)OOC(C)(C)CCC(C)(C)OOC(C)(C)C`, the call was inactive.

As to `O=C1CCCO1`, the call was inactive.

Take `CCCCC(CC)COC(=O)c1ccc(C(=O)OCC(CC)CCCC)c(C(=O)OCC(CC)CCCC)c1` (stereo not drawn): the outcome was inactive.

Regarding `COc1cc(C=O)cc2c1[C@H](COC(N)=O)[C@]1(OC(C)=O)ON2C[C@H]2[C@@H]1N2C(C)=O`, the AC50 was 2.77 µM (active).

As to `CC(O)CCO` (stereo not drawn), the outcome was inactive.

Regarding `COC(=O)Nc1nc2ccccc2[nH]1`, the molecule was classed as inactive.

For the molecule `Cc1ccc(N)c(N)c1`, the molecule was called inactive.

Take `ClC1=C(Cl)[C@]2(Cl)[C@H]3[C@H]([C@@H]4C=C[C@H]3C4)[C@@]1(Cl)C2(Cl)Cl`: the molecule was called inactive.

`OCCCBr`: the molecule was called inactive.

Consider `Nc1cc(Cl)cc(C(=O)O)c1Cl`, for which the result was inactive.

With `O=Cc1ccco1`, the result was inactive.

For the molecule `CC(C)(C)OOC(=O)c1ccccc1`, the half-maximal activity concentration (AC50) is 153 µM (active).

Turning to `Cc1ccc(N=C=O)cc1N=C=O`, the molecule was classed as inactive.

On to `COC(=O)c1ccccc1N`, for which the outcome was inactive.

As for `[O-][Cl+]O`, the call was inactive.

For the molecule `CCOc1cccc(C2(N3CCN(c4ccccc4)CC3)CCC(C)CC2)c1` (stereo not drawn), the outcome was inactive.

In the case of `CCC12COCN1COC2`, the molecule was called inactive.

In the case of `C[N+](C)(C)CC1CO1` (stereo not drawn), the result was inactive.

Consider `Cc1ccc(N)cc1`, for which the call was inactive.

In the case of `CS(=O)(=O)NC(=O)c1cc(Oc2ccc(C(F)(F)F)cc2Cl)ccc1[N+](=O)[O-]`, the molecule was classed as inactive.

In the case of `CCN(CC)N=O`, the outcome was inactive.

For the molecule `CCN(CC)CCO`, the outcome was inactive.

Regarding `C1=Cc2cccc3cccc1c23`, the result was inactive.

For the molecule `OCCOCCO`, the molecule was classed as inactive.

Consider `Clc1ccc(Cl)c(Cl)c1`, for which the molecule was classed as inactive.

The target in another test is Nuclear respiratory factor 1 (Homo sapiens) (UniProt Q16656). The test is described as follows: ATG_NRF1_CIS: Attagene CIS-FACTORIAL HepG2 Assay for human Nuclear Respiratory Factor 1 (NRF1) Orphan Gene (AID 2282987). The following applies: HepG2 NRF1 cis-element reporter, Attagene multiplex; actives raise or lower the signal. Put shortly: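 Endogenous NRF1-driven reporter transcription in transfected HepG2 cells after 24 h treatment. Readout: RT-PCR products, 6-FAM labelled and resolved by capillary electrophoresis; changes fitted both directions relative to DMSO.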
Chain of Nuclear respiratory factor 1 (Homo sapiens) (Q16656 whole entry, looked up): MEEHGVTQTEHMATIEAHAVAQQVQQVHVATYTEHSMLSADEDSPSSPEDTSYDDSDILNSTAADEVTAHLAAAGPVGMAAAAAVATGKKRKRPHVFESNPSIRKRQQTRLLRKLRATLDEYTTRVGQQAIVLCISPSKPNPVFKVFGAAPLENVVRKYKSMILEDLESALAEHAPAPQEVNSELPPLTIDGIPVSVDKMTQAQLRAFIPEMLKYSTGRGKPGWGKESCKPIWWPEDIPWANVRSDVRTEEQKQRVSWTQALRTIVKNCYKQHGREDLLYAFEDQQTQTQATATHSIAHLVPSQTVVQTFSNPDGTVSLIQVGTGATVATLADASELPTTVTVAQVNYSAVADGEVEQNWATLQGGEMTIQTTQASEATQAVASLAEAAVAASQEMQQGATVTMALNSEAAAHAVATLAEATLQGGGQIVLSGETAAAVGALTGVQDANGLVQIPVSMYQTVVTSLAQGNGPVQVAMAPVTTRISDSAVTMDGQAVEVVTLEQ
For `c1ccc2c(c1)-c1cccc3cccc-2c13`, the molecule was called inactive.

Regarding `Cc1ccc([N+](=O)[O-])cc1`, the molecule was classed as inactive.

Consider `N#CC(Br)(Br)C(N)=O`, for which the call was inactive.

As to `CC(C)(C)OOC(C)(C)CCC(C)(C)OOC(C)(C)C`, the molecule was classed as inactive.

With `O=C1CCCO1`, the molecule was classed as inactive.

For the molecule `CCCCC(CC)COC(=O)c1ccc(C(=O)OCC(CC)CCCC)c(C(=O)OCC(CC)CCCC)c1` (stereo not drawn), the outcome was inactive.

Turning to `COc1cc(C=O)cc2c1[C@H](COC(N)=O)[C@]1(OC(C)=O)ON2C[C@H]2[C@@H]1N2C(C)=O`, the molecule was called inactive.

As to `CC(O)CCO` (stereo not drawn), the result was inactive.

On to `COC(=O)Nc1nc2ccccc2[nH]1`, for which the call was inactive.

As for `Cc1ccc(N)c(N)c1`, the call was inactive.

For `ClC1=C(Cl)[C@]2(Cl)[C@H]3[C@H]([C@@H]4C=C[C@H]3C4)[C@@]1(Cl)C2(Cl)Cl`, the result was inactive.

`OCCCBr`: the molecule was classed as inactive.

For the molecule `Nc1cc(Cl)cc(C(=O)O)c1Cl`, the molecule was called inactive.

Consider `O=Cc1ccco1`, for which the outcome was inactive.

`CC(C)(C)OOC(=O)c1ccccc1`: the call was inactive.

For the molecule `Cc1ccc(N=C=O)cc1N=C=O`, the molecule was called inactive.

`COC(=O)c1ccccc1N`: the molecule was called inactive.

Take `[O-][Cl+]O`: the call was inactive.

Turning to `CCOc1cccc(C2(N3CCN(c4ccccc4)CC3)CCC(C)CC2)c1` (stereo not drawn), the call was inactive.

Take `CCC12COCN1COC2`: the call was inactive.

Take `C[N+](C)(C)CC1CO1` (stereo not drawn): the result was inactive.

Regarding `Cc1ccc(N)cc1`, the molecule was classed as inactive.

Consider `CS(=O)(=O)NC(=O)c1cc(Oc2ccc(C(F)(F)F)cc2Cl)ccc1[N+](=O)[O-]`, for which the molecule was called inactive.

For the molecule `CCN(CC)N=O`, the outcome was inactive.

For the molecule `CCN(CC)CCO`, the result was inactive.

Regarding `C1=Cc2cccc3cccc1c23`, the outcome was inactive.

For `OCCOCCO`, the molecule was called inactive.

Regarding `Clc1ccc(Cl)c(Cl)c1`, the result was inactive.

Test system in another test: not listed separately
The test is described as follows: ATG_NFI_CIS: Attagene CIS-FACTORIAL HepG2 Assay for human Nuclear Factor I (NFI) (AID 2282989). The following applies: HepG2 cis-regulatory reporter, NFI response element transcription; actives raise or lower the signal. Put shortly: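 Read-out: reporter mRNA via RT-PCR plus capillary electrophoresis with fluorescence detection. Transiently transfected HepG2 (endogenous TF activity on cis promoters), 24 h compound exposure; gain or loss of signal fitted against DMSO.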
For `c1ccc2c(c1)-c1cccc3cccc-2c13`, the result was inactive.

As to `Cc1ccc([N+](=O)[O-])cc1`, the outcome was inactive.

As for `N#CC(Br)(Br)C(N)=O`, the molecule was classed as inactive.

As to `CC(C)(C)OOC(C)(C)CCC(C)(C)OOC(C)(C)C`, the result was inactive.

For `O=C1CCCO1`, the outcome was inactive.

`CCCCC(CC)COC(=O)c1ccc(C(=O)OCC(CC)CCCC)c(C(=O)OCC(CC)CCCC)c1` (stereo not drawn): the molecule was called inactive.

For `COc1cc(C=O)cc2c1[C@H](COC(N)=O)[C@]1(OC(C)=O)ON2C[C@H]2[C@@H]1N2C(C)=O`, the AC50 was 52 µM (active).

Regarding `CC(O)CCO` (stereo not drawn), the call was inactive.

`COC(=O)Nc1nc2ccccc2[nH]1`: the call was inactive.

`Cc1ccc(N)c(N)c1`: the result was inactive.

For the molecule `ClC1=C(Cl)[C@]2(Cl)[C@H]3[C@H]([C@@H]4C=C[C@H]3C4)[C@@]1(Cl)C2(Cl)Cl`, the outcome was inactive.

On to `OCCCBr`, for which the molecule was called inactive.

For `Nc1cc(Cl)cc(C(=O)O)c1Cl`, the call was inactive.

For the molecule `O=Cc1ccco1`, the result was inactive.

On to `CC(C)(C)OOC(=O)c1ccccc1`, for which the molecule was classed as inactive.

For `Cc1ccc(N=C=O)cc1N=C=O`, the molecule was classed as inactive.

With `COC(=O)c1ccccc1N`, the molecule was classed as inactive.

Take `[O-][Cl+]O`: the outcome was inactive.

Regarding `CCOc1cccc(C2(N3CCN(c4ccccc4)CC3)CCC(C)CC2)c1` (stereo not drawn), the molecule was classed as inactive.

Regarding `CCC12COCN1COC2`, the molecule was called inactive.

Turning to `C[N+](C)(C)CC1CO1` (stereo not drawn), the molecule was called inactive.

For `Cc1ccc(N)cc1`, the outcome was inactive.

For `CS(=O)(=O)NC(=O)c1cc(Oc2ccc(C(F)(F)F)cc2Cl)ccc1[N+](=O)[O-]`, the outcome was inactive.

Turning to `CCN(CC)N=O`, the result was inactive.

With `CCN(CC)CCO`, the outcome was inactive.

As to `C1=Cc2cccc3cccc1c23`, the call was inactive.

Regarding `OCCOCCO`, the outcome was inactive.

On to `Clc1ccc(Cl)c(Cl)c1`, for which the molecule was called inactive.
